Data: the supplement of paper PMC10849652
The full data set covers some 8,800 targets. This sample favours those with a hit. About 0.5% of all pairs of compound and target were hits.

Columns and labels:
Assay in all cases: log2 fold change, soluble protein after heating vs DMSO (PISA); higher = thermal stabilisation; K562 lysate, 10 uM; active = over 0.2 and 3.5 SD of the protein, either way, in both replicates (recomputed)
vemurafenib = compound: CCCS(=O)(=O)Nc1ccc(F)c(C(=O)c2c[nH]c3ncc(-c4ccc(Cl)cc4)cc23)c1F [vemurafenib]
Procedure, shortened: (§1)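 To prepare the extract, K562 pellets were dounce-homogenised in PBS pH 7.4 with 1 mM MgCl2, giving crude material at 1 mg/mL protein. This was treated with 10 μM compound for 30 min, then heated in aliquots for 3 min over 48°C-58°C before pooling and addition of NP-40 to 0.5% at 4°C. Centrifugation at 21,000xg for 90 min left soluble protein in the supernatant, which TMTpro 16plex LC-MS/MS quantified with equalised channel sums. Results are log-two fold changes in thermal stability compared with solvent controls, from duplicates.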

[1] = compound: CCCS(=O)(=O)Nc1ccc(F)c(C(=O)c2c[nH]c3ncc(Cl)cc23)c1F
Procedure, shortened: as §1

barasertib = compound: CCN(CCCOc1ccc2c(Nc3cc(CC(=O)Nc4cccc(F)c4)[nH]n3)ncnc2c1)CCOP(=O)(O)O [barasertib]
Procedure, shortened: as §1

[2] = compound: CC[C@@H]1C(=O)N(C)c2cnc(Nc3ccc(C(=O)NC4CCN(C)CC4)cc3OC)nc2N1C1CCCC1
Procedure, shortened: as §1

volasertib = compound: CC[C@@H]1C(=O)N(C)c2cnc(Nc3ccc(C(=O)N[C@H]4CC[C@H](N5CCN(CC6CC6)CC5)CC4)cc3OC)nc2N1C(C)C [volasertib]
Procedure, shortened: as §1

[3] = compound: CCn1c(C(=O)N(C2CC2)C2CC2)cc2c3c(ncn3C)c(Nc3cc(C)n(C)n3)nc21
Procedure, shortened: as §1

[4] = compound: CCn1cc(-c2ccnc3[nH]c(-c4cccc(CN(C)C)c4)cc23)c(-c2ccc(NC(=O)N(C)C)cc2)n1
Procedure, shortened: as §1

[5] = compound: CN1CCC(CNc2ccc3ncc(-c4cccc(OC(F)(F)F)c4)n3n2)CC1
Procedure, shortened: as §1

saracatinib = compound: CN1CCN(CCOc2cc(OC3CCOCC3)c3c(Nc4c(Cl)ccc5c4OCO5)ncnc3c2)CC1 [saracatinib]
Procedure, shortened: as §1

sotrastaurin = compound: CN1CCN(c2nc(C3=C(c4c[nH]c5ccccc45)C(=O)NC3=O)c3ccccc3n2)CC1 [sotrastaurin]
Procedure, shortened: as §1

alvocidib = compound: CN1CC[C@H](c2c(O)cc(O)c3c(=O)cc(-c4ccccc4Cl)oc23)[C@H](O)C1 [alvocidib]
Procedure, shortened: as §1

Tubastatin A = compound: CN1CCc2c(c3ccccc3n2Cc2ccc(C(=O)NO)cc2)C1 [Tubastatin A]
Procedure, shortened: as §1

[6] = compound: CNC(=O)C1=CC=CC=C1NC2=NC(=NC=C2Cl)NC3=C(C=C(C=C3)N4CCOCC4)OC
Procedure, shortened: as §1

defactinib = compound: CNC(=O)c1ccc(Nc2ncc(C(F)(F)F)c(NCc3nccnc3N(C)S(C)(=O)=O)n2)cc1 [defactinib]
Procedure, shortened: as §1

[7] = compound: CNc1nc(-c2ccc3c(N)n[nH]c3c2)cc(N2C[C@@H](C(=O)NC3CCCCC3)CC[C@H]2C)n1
Procedure, shortened: as §1

encorafenib = compound: COC(=O)N[C@@H](C)CNc1nccc(-c2cn(C(C)C)nc2-c2cc(Cl)cc(NS(C)(=O)=O)c2F)n1 [encorafenib]
Procedure, shortened: as §1

[8] = compound: COC(=O)[C@H](CCSC)NC(=O)C1=C(C=C(C=C1)NC[C@H](CS)N)C2=CC=CC=C2
Procedure, shortened: as §1

alisertib = compound: COc1cc(Nc2ncc3c(n2)-c2ccc(Cl)cc2C(c2c(F)cccc2OC)=NC3)ccc1C(=O)O [alisertib]
Procedure, shortened: as §1

[9] = compound: COc1cc2nc(-c3cc(F)ccc3O)nc(N[C@@H]3CNC[C@H]3C(C)(C)O)c2cc1OC
Procedure, shortened: as §1

gefitinib = compound: COc1cc2ncnc(Nc3ccc(F)c(Cl)c3)c2cc1OCCCN1CCOCC1 [gefitinib]
Procedure, shortened: as §1

Measured: log2 fold change

CAD (UniProt P27708)
inactive: vemurafenib 0.005 | [1] 0.026 | barasertib -0.004 | [2] -0.037 | volasertib -0.069 | [3] 0.012 | [4] -0.085 | [5] 0.003 | saracatinib -0.004 | sotrastaurin 0.003 | alvocidib 0 | Tubastatin A -0.063 | [6] 0.01 | defactinib -0.022 | [7] -0.008 | encorafenib 0.001 | [8] 0.067 | alisertib -0.007 | [9] -0.015 | gefitinib -0.032

CCDC32 isoform 2 (UniProt Q9BV29)
UniProt Q9BV29, sequence (Q9BV29 whole entry, looked up): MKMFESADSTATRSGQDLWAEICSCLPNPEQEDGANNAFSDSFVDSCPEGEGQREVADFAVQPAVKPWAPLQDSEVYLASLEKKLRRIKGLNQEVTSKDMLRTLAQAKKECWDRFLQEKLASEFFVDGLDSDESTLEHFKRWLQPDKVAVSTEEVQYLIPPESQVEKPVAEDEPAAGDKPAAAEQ
inactive: vemurafenib 0.007 | [1] 0 | barasertib 0.351 | [2] -0.041 | volasertib 0.021 | [3] -0.061 | [4] -0.246 | [5] 0.065 | saracatinib 0.021 | sotrastaurin -0.012 | alvocidib -0.102 | Tubastatin A -0.033 | [6] -0.061 | defactinib 0.095 | [7] 0.04 | encorafenib 0.055 | [8] -0.065 | alisertib -0.098 | [9] -0.045 | gefitinib -0.026

BAHCC1 (UniProt Q9P281)
inactive: vemurafenib 0.11 | [1] 0.004 | [2] -0.247 | volasertib 0 | [4] 0.415 | [5] 0.219 | saracatinib 0.025 | sotrastaurin 0.127 | alvocidib -0.569 | [6] -0.135 | defactinib -0.208 | [7] -0.054 | encorafenib 0.038 | [8] -0.024 | alisertib 0.085 | [9] 0.076 | gefitinib 0.095

BTK isoform 2 (UniProt Q06187)
UniProt Q06187, sequence (Q06187 whole entry, looked up): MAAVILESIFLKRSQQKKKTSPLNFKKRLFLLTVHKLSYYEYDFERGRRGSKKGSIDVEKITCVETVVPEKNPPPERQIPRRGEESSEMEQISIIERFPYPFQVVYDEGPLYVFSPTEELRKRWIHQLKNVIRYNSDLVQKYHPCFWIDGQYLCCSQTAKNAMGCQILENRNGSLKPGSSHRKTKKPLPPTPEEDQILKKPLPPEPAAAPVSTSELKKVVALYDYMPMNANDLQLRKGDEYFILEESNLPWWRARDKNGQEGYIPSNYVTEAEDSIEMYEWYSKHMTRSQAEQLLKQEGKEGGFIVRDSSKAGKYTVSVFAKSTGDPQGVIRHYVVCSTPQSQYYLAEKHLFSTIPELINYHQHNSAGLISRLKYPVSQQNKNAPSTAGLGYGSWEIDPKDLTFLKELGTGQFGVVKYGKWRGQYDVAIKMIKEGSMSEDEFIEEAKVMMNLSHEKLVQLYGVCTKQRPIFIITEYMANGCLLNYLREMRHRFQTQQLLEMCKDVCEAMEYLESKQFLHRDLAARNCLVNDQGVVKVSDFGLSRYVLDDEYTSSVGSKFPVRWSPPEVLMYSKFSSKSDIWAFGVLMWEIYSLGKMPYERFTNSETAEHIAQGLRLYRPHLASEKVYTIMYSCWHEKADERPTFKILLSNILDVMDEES
inactive: vemurafenib -0.014 | [1] 0.013 | barasertib 0.128 | volasertib -0.106 | [3] 0.01 | [4] -0.147 | [5] 0.053 | saracatinib 0.058 | sotrastaurin -0.026 | alvocidib -0.037 | Tubastatin A -0.113 | defactinib 0.017 | [7] -0.039 | encorafenib -0.033 | [8] 0.051 | alisertib -0.012 | [9] -0.029 | gefitinib -0.046
active: [6] 0.307

CCAR2 (UniProt Q8N163)
UniProt Q8N163, sequence (Q8N163 whole entry, looked up): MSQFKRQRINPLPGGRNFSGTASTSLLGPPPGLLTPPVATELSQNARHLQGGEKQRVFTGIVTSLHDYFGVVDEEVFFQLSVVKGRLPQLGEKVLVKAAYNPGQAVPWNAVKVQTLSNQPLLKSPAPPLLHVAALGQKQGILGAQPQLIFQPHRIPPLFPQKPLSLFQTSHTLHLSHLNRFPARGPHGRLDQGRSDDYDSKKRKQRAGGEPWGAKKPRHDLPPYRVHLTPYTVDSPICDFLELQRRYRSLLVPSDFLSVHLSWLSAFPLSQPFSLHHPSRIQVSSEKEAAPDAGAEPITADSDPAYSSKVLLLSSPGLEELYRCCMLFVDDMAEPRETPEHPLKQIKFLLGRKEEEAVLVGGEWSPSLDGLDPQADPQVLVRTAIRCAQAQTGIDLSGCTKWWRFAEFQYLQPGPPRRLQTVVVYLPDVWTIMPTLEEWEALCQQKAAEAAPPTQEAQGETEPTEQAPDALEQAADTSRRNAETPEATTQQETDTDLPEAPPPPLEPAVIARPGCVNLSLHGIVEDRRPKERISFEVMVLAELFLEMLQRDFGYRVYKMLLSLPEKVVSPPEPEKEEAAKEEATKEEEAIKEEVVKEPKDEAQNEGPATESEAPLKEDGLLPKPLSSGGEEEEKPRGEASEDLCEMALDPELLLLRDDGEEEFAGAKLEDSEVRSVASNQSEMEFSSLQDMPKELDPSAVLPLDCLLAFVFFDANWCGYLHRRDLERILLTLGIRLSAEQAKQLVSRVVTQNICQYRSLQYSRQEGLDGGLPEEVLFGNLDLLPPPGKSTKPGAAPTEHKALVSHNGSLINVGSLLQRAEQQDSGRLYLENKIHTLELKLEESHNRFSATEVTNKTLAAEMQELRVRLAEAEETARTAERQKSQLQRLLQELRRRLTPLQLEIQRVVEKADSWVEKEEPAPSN
inactive: vemurafenib -0.007 | [1] -0.004 | barasertib -0.047 | [2] -0.01 | volasertib -0.031 | [3] 0.01 | [4] -0.057 | [5] 0.032 | saracatinib -0.002 | sotrastaurin 0.007 | alvocidib -0.052 | Tubastatin A -0.096 | [6] 0.001 | defactinib 0.018 | [7] -0.02 | encorafenib 0.014 | [8] 0.011 | alisertib 0.014 | [9] 0 | gefitinib 0.003

CCDC85B (UniProt Q15834)
UniProt Q15834, sequence (Q15834 whole entry, looked up): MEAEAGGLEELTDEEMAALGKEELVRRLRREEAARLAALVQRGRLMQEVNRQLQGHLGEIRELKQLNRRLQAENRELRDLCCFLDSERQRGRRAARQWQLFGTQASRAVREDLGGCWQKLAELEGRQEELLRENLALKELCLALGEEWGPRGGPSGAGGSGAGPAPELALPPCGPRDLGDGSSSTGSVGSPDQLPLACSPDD
active: [9] -0.508
inactive: vemurafenib -0.317 | [1] 0.04 | barasertib -0.047 | [2] 0.086 | volasertib 0.345 | [3] 0.007 | [4] 0.126 | [5] -0.01 | saracatinib 0.163 | sotrastaurin -0.035 | alvocidib 0.016 | Tubastatin A 0.016 | [6] 0.217 | defactinib 0.183 | [7] -0.08 | encorafenib 0.255 | [8] -0.481

C8orf37 (UniProt Q96NL8)
UniProt Q96NL8, sequence (Q96NL8 whole entry, looked up): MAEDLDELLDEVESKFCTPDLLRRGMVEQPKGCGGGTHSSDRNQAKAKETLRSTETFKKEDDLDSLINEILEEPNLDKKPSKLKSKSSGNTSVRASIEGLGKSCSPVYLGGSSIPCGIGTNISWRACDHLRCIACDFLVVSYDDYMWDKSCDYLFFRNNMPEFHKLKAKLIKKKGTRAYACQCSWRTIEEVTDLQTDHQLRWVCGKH
inactive: vemurafenib 0.081 | [1] -0.061 | barasertib -0.062 | [2] 0.058 | volasertib -0.043 | [3] -0.075 | [4] 0.225 | [5] 0.166 | saracatinib -0.06 | sotrastaurin 0.072 | alvocidib -0.146 | Tubastatin A 0.022 | [6] -0.035 | defactinib 0.281 | [7] -0.099 | encorafenib 0.018 | [8] -0.011 | [9] 0.162

ATXN2 (UniProt Q99700)
UniProt Q99700, sequence (Q99700 whole entry, looked up): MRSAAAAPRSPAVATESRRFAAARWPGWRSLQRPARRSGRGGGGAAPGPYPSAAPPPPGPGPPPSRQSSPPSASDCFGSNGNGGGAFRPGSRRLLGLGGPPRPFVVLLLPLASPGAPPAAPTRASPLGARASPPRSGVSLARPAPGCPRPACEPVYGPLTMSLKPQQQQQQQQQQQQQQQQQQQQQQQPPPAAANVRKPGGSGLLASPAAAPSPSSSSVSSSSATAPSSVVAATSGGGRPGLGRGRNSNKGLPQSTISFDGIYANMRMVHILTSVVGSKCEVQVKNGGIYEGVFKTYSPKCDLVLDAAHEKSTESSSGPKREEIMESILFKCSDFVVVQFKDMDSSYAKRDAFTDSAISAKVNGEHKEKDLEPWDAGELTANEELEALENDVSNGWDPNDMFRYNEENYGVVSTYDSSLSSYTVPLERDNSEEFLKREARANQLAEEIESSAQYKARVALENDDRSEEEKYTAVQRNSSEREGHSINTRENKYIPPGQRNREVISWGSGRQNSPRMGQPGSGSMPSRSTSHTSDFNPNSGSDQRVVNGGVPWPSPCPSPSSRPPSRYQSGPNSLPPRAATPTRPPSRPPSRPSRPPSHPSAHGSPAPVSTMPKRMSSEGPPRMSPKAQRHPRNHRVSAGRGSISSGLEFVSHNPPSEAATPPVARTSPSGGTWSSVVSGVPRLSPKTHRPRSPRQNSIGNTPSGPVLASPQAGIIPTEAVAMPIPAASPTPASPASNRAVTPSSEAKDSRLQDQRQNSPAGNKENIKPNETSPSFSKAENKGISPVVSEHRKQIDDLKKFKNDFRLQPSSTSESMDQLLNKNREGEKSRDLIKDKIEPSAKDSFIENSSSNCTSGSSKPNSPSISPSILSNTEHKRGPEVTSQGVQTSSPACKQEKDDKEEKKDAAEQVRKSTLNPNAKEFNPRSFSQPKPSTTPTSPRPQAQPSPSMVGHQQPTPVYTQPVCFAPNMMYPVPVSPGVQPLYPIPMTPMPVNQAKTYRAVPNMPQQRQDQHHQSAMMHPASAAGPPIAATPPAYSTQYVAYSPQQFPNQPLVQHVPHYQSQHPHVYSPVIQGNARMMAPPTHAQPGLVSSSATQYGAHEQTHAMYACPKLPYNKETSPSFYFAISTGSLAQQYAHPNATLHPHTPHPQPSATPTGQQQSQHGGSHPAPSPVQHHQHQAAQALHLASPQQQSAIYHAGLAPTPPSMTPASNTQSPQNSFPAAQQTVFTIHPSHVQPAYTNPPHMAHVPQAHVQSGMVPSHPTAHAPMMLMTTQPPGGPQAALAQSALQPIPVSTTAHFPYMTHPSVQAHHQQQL
inactive: vemurafenib 0.007 | [1] -0.004 | barasertib 0.012 | [2] 0.057 | volasertib 0.001 | [3] 0.022 | [4] 0.005 | [5] -0.03 | saracatinib -0.014 | sotrastaurin 0.052 | alvocidib 0.046 | Tubastatin A -0.047 | [6] 0.016 | defactinib -0.019 | [7] 0.001 | encorafenib 0.018 | [8] -0.003 | alisertib -0.032 | [9] 0.011 | gefitinib 0.006

C19orf54 (UniProt Q5BKX5)
UniProt Q5BKX5, sequence (Q5BKX5 whole entry, looked up): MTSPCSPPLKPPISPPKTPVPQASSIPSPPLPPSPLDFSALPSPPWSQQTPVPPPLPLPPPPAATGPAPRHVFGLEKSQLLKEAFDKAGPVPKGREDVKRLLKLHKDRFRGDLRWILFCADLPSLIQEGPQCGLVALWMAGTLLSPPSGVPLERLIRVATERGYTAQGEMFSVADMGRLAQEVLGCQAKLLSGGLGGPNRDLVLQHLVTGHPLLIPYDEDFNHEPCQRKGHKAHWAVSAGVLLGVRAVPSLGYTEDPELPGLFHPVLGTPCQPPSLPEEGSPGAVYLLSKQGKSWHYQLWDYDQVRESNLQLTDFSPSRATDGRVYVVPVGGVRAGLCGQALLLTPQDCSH
inactive: vemurafenib 0.08 | [1] -0.028 | barasertib 0.002 | [2] -0.043 | volasertib -0.058 | [3] -0.06 | [4] 0.013 | [5] 0.003 | saracatinib -0.027 | sotrastaurin -0.027 | alvocidib -0.032 | Tubastatin A 0.004 | [6] 0.048 | defactinib -0.039 | [7] 0.023 | encorafenib 0.024 | [8] 0.151 | alisertib -0.099 | [9] 0.069 | gefitinib 0.08

ATXN2 (UniProt F8WB05)
inactive: vemurafenib -0.153 | [1] -0.024 | barasertib 0.057 | [2] -0.013 | volasertib -0.087 | [3] -0.005 | [4] 0.094 | [5] -0.004 | saracatinib 0.05 | sotrastaurin 0.086 | alvocidib -0.051 | Tubastatin A 0.23 | [6] 0.101 | defactinib -0.063 | [7] -0.03 | encorafenib -0.033 | [8] 0.023 | [9] 0.033

CANX (UniProt D6RHJ3)
inactive: vemurafenib -0.033 | [1] -0.04 | volasertib 0.017 | defactinib 0.174 | alisertib 0.068 | [9] 0.07 | gefitinib -0.242

CCDC186 (UniProt Q7Z3E2)
UniProt Q7Z3E2, sequence (Q7Z3E2 whole entry, looked up): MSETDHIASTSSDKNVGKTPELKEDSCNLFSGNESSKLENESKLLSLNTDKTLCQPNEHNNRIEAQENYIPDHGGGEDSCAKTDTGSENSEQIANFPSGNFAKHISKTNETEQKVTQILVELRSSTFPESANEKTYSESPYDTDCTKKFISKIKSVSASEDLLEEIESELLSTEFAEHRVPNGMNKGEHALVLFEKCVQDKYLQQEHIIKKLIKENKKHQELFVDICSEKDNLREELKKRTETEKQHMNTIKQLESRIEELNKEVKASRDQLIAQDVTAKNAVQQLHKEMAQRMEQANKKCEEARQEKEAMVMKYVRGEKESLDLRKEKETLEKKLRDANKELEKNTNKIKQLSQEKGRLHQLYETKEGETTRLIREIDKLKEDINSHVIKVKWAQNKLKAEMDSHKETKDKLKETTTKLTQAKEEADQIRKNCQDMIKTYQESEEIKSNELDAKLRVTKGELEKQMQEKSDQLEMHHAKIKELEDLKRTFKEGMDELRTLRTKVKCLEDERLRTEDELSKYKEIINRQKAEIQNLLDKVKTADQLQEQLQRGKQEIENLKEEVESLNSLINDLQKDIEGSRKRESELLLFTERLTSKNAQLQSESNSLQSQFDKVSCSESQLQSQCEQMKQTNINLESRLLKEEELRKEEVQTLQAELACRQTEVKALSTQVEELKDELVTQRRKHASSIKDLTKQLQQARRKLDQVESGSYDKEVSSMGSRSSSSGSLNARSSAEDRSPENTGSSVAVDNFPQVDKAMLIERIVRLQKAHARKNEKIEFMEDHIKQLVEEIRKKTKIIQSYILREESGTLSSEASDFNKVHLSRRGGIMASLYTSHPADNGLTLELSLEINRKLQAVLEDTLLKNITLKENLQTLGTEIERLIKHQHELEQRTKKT
inactive: vemurafenib -0.007 | [1] 0.069 | barasertib -0.029 | [2] 0.069 | volasertib 0.031 | [3] 0.019 | [5] -0.033 | saracatinib -0.003 | sotrastaurin -0.054 | alvocidib 0.056 | Tubastatin A 0.004 | [6] 0.062 | defactinib -0.012 | [7] -0.029 | encorafenib 0.067 | [8] -0.004 | alisertib 0.015 | [9] 0.004 | gefitinib 0.055
active: [4] 0.332

CDK5RAP2 (UniProt Q96SN8)
inactive: vemurafenib -0.023 | [1] -0.186 | barasertib 0.071 | [2] 0.029 | volasertib -0.3 | [3] 0.001 | [4] 0.016 | [5] -0.067 | saracatinib 0.027 | sotrastaurin -0.008 | alvocidib 0.018 | Tubastatin A -0.15 | [6] 0.009 | defactinib 0.037 | [7] -0.007 | encorafenib 0.045 | [8] 0.012 | alisertib -0.007 | [9] -0.144 | gefitinib -0.021

CACUL1 (UniProt Q86Y37)
inactive: vemurafenib 0.04 | [1] 0.053 | [2] -0.04 | volasertib 0.106 | [3] -0.072 | [4] 0.012 | [5] -0.111 | saracatinib -0.026 | sotrastaurin 0.103 | alvocidib 0.022 | Tubastatin A -0.029 | [6] -0.027 | defactinib 0.027 | [7] -0.04 | encorafenib -0.02 | [8] -0.042 | [9] 0.212

CHCHD7 isoform 4 (UniProt Q9BUK0)
active: [4] -0.71
inactive: vemurafenib 0.026 | [1] 0.06 | barasertib -0.026 | [2] 0.073 | volasertib -0.064 | [3] 0.021 | [5] 0.155 | saracatinib -0.021 | sotrastaurin 0.077 | alvocidib -0.097 | Tubastatin A 0.082 | defactinib -0.009 | [7] -0.141 | encorafenib 0.005 | [8] -0.003 | alisertib 0.177 | [9] 0.027 | gefitinib 0.118

C16orf70 (UniProt Q9BSU1)
inactive: vemurafenib 0.053 | [1] 0.086 | barasertib -0.016 | [2] 0 | volasertib -0.038 | [3] 0.018 | saracatinib -0.037 | sotrastaurin 0.031 | Tubastatin A 0.075 | [6] 0.082 | defactinib 0.216 | [7] -0.005 | encorafenib 0.04 | [8] -0.135 | [9] 0.076

CDK16 isoform 2 (UniProt Q00536)
inactive: vemurafenib 0.03 | [1] 0.075 | barasertib 0.007 | [2] -0.006 | volasertib -0.175 | [3] -0.03 | [4] -0.027 | [5] 0.083 | saracatinib 0.03 | sotrastaurin 0.236 | Tubastatin A 0.029 | [6] 0.05 | defactinib 0.285 | [7] 0.106 | encorafenib 0.04 | [8] -0.024 | alisertib -0.014 | [9] 0.008 | gefitinib -0.026

BUD23 isoform 3 (UniProt O43709)
UniProt O43709, sequence (O43709 whole entry, looked up): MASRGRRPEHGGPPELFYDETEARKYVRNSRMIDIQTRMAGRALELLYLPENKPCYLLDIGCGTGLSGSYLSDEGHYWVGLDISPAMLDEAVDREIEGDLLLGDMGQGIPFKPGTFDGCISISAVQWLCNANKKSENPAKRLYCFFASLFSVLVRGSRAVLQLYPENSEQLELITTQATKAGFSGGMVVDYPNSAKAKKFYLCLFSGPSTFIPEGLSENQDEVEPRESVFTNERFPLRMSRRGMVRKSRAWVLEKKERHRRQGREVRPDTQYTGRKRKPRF
active: [4] -0.341
inactive: vemurafenib 0.01 | [1] 0.017 | barasertib 0.038 | [2] -0.006 | volasertib -0.029 | [3] -0.104 | [5] 0.193 | saracatinib 0.019 | sotrastaurin 0.017 | alvocidib -0.126 | Tubastatin A 0.14 | [6] 0.026 | defactinib -0.046 | [7] -0.052 | encorafenib -0.017 | [8] 0.036 | alisertib 0.082 | [9] 0.085 | gefitinib 0.054
